Assay outcomes: PubChem, National Center for Advancing Translational Sciences (NCATS)
Most compounds without a hit are left out; they make up all but 9.4% or so of the library.
ELG1 repair inh: blocks ELG1-dependent DNA repair in HEK293T cells; HEK293T ELG1-luciferase reporter, luminescence, 16 h; DNA damage induced by 5-fluorouridine; Potency, µM (series often up to 46.1 µM), most hits filed as inhibitors; 2.3% of 330,000 active; note: nearly all actives have a fitted effect of over 55% in size
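5-Fluorouridine DNA damage + compound/DMSO, 2,000 cells/well, 16 h, 37 °C/5% CO2. ONE-Glo, 30 min RT, luminescence. Readout = decrease in reporter signal.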
SMN2 splice up: increases expression of the SMN2 splice variant; HEK293 SMN2-luciferase splicing reporter, luminescence, 30-36 h; Potency, µM (highest dose often 46.1 µM), actives largely listed as activators; 2.8% of 210,000 active; note: nearly all actives have a fitted effect of over 55% in size
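HEK293 cells carry an SMN2 minigene-luciferase reporter in which exon 7 inclusion puts luciferase in frame. Cells were seeded at 2000 cells/well, attached for 10-12 hours, then exposed to compounds for 30-36 hours at 37C before ONE-Glo luminescence.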
NPC1 prom act: activates the NPC1 promoter; Huh7 NPC1 promoter luciferase reporter, 24 h; Potency, µM (series often up to 9.22 µM), actives largely listed as activators; 2.4% of 320,000 active; AID 485313; note: nearly all actives have a fitted effect of over 60% in size
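Huh7 cells stably carrying NPC1 promoter–luciferase, plated in Opti-MEM with 10% FBS for 2 h, were exposed to compound in DMSO for 24 h at 37 °C; luciferase reagent was added for 10 min and luminescence read.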
ELG1 genotoxic: inducers of genotoxicity in HEK293T ELG1-luciferase cells | 1.3% of 330,000 active | HEK293T ELG1-luciferase reporter, luminescence, 16 h | Potency, µM (top dose mostly 46 µM), usual class: activators | AID 504466; note: nearly all actives have a fitted effect of over 60% in size
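HEK293T cells expressing luciferase-tagged ELG1 were treated with compound or DMSO for 16 hr at 37°C. Luciferase activity was then read after 30 min with ONE-Glo at room temperature; rising signal flags genetic stress.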
Rab9 prom act: activators of Rab9 promoter | Huh7 Rab9 promoter-luciferase reporter, luminescence, 24 h | Potency, µM (titrated, usually from 9.22 µM), most hits filed as activators | 2.8% of 320,000 active | AID 485297; note: nearly all actives have a fitted effect of over 60% in size
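Luciferase signal after 10 min detection reagent at ambient indicates Rab9 promoter upregulation; stably transfected Huh7 cells were treated 24 h with compound in DMSO at 37 °C, 5% CO2.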
FLuc modulator: firefly luciferase modulation, counter-screen for miR-21 project; P08659; purified FLuc, Km substrates, luminescence inhibition; Potency, µM (titrated, usually from 57.5 µM), actives largely listed as inhibitors; 6.9% of 360,000 active; AID 588342; note: nearly all actives have a fitted effect of over 55% in size
Target sequence (P08659 whole entry, looked up): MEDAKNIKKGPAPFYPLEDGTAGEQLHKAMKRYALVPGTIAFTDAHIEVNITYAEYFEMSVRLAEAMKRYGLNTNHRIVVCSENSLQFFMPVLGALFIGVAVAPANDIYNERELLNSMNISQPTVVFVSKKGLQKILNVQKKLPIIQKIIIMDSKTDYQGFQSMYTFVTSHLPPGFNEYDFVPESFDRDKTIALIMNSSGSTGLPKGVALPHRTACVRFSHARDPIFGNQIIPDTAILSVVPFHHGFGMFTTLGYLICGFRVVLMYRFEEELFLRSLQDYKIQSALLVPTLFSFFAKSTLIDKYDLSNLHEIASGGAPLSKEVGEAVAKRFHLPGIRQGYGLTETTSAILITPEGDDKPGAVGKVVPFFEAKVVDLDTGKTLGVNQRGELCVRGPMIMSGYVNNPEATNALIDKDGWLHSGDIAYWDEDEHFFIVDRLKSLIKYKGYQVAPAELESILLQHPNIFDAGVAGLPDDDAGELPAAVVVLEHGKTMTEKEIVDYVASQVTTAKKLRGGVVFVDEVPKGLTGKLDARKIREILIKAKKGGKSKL
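Purified P. pyralis luciferase, 10 nM final, with Km-level 10 uM D-luciferin and 10 uM ATP in 50 mM Tris acetate pH 7.5, 10 mM Mg acetate, 0.01% Tween-20, 0.05% BSA; 6-point qHTS titration about 60 µM downward; luminescence read.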
Of the large screens only hits and unclear results are named; the others gave an inactive call; ! = not active in a repeat. Calls come from the whole dose curve; as a rule, active = well fitted curve in the direction sought with a large enough effect; inconclusive = small, poorly fitted or top-dose-only effect, or another doubt; inactive = no such curve, though single readings can be large; an effect the other way counts as inactive or inconclusive.

Cc1cc(C)c(NC(=O)c2cc3c(=O)n4ccccc4nc3n2C)c(C)c1	none (no result: ELG1 repair inh, SMN2 splice up, NPC1 prom act, ELG1 genotoxic, Rab9 prom act)
CCCC(=O)Nc1cnc(NC(=O)c2cccc(F)c2)cc1C	ELG1 repair inh inconclusive, SMN2 splice up 2µM, NPC1 prom act 0.447µM, ELG1 genotoxic 0.461µM, Rab9 prom act 0.631µM, FLuc modulator 9.53µM
O=C(O)C[C@H](Cc1ccccc1Cl)C(=O)O	none (no result: ELG1 repair inh, NPC1 prom act, ELG1 genotoxic, Rab9 prom act, FLuc modulator)
O=C1CC(c2nc3ccccc3n2CCCCOc2ccccc2)CN1c1ccccc1Cl (configuration not stated)	none (no result: ELG1 repair inh, NPC1 prom act, ELG1 genotoxic, Rab9 prom act)
CCOc1ccc(/C=C2/SC(=S)N(CCC(=O)Nc3ccc(C(=O)O)cc3)C2=O)cc1	ELG1 genotoxic inconclusive, FLuc modulator 1.2µM (no result: SMN2 splice up)
Cn1c(/C(C#N)=C/c2ccccc2Br)nc2ccccc21	FLuc modulator 7.6µM (no result: ELG1 repair inh, NPC1 prom act, ELG1 genotoxic, Rab9 prom act)
Cc1ccc(S(=O)(=O)NCc2cn3c(C)csc3n2)cc1	none
COc1ccccc1NC(=O)COC(=O)CC(C)(C)CC1=NS(=O)(=O)c2ccccc2N1	ELG1 repair inh inconclusive (no result: SMN2 splice up)
CC(C)Cc1nnc(NC(=O)c2cc3c(s2)CCC3)s1	ELG1 repair inh inconclusive, NPC1 prom act 3.5µM, Rab9 prom act 3.2µM, FLuc modulator inconclusive (no result: SMN2 splice up)
Cc1nc2ccccc2n1CCc1nc2c3ccccc3nc(SCc3ccccc3F)n2n1	none (no result: ELG1 repair inh, SMN2 splice up, NPC1 prom act, ELG1 genotoxic, Rab9 prom act)
O=c1oc(-c2cccs2)nc2sc3c(c12)CCCCC3	ELG1 repair inh inconclusive, SMN2 splice up 16µM, NPC1 prom act inconclusive, Rab9 prom act inconclusive, FLuc modulator 1.2µM
CCOc1cccc(NC(=O)c2cccc(F)c2)c1	FLuc modulator inconclusive
CC(=O)NS(=O)(=O)c1ccc(NC(=O)c2cc(-c3ccc(C)cc3)nc3ccccc23)cc1	FLuc modulator 8.5µM
O=C(O)C(Cl)(c1ccccc1)c1ccccc1	none (no result: ELG1 repair inh, NPC1 prom act, ELG1 genotoxic, Rab9 prom act, FLuc modulator)
C=C(C)CN(CC#N)CC(=C)C	none (no result: ELG1 repair inh, NPC1 prom act, ELG1 genotoxic, Rab9 prom act, FLuc modulator)
Oc1cc(Nc2ccc(N3CCCCC3)cc2)cc2cccnc12	FLuc modulator inconclusive (no result: ELG1 repair inh, SMN2 splice up, ELG1 genotoxic)
O=C(Nc1cccc(Br)c1)Nc1nc2c(s1)CCCCCC2	FLuc modulator 10.7µM (no result: ELG1 repair inh, SMN2 splice up, NPC1 prom act, ELG1 genotoxic, Rab9 prom act)
Cn1c(CNc2nc3ccccc3n2C)nc2ccccc21	ELG1 repair inh inconclusive, SMN2 splice up inconclusive, NPC1 prom act 3.5µM, Rab9 prom act inconclusive, FLuc modulator inconclusive
COc1cccc(-c2cc(C(=O)N3CCCc4ccccc43)no2)c1	ELG1 repair inh inconclusive, SMN2 splice up inconclusive, FLuc modulator 12µM
CC(C)CN(c1ccccc1)S(=O)(=O)c1nnc(NC(=O)c2ccco2)s1	ELG1 repair inh inconclusive, FLuc modulator 0.849µM! (no result: SMN2 splice up)
Cc1ccc(C(=O)Nc2c(C)nc3ccccn3c2=O)cc1	none (no result: ELG1 repair inh, SMN2 splice up, NPC1 prom act, ELG1 genotoxic, Rab9 prom act)
COc1ccc(C(=O)NC(=S)Nc2ccccc2F)cc1	ELG1 repair inh inconclusive, SMN2 splice up 13µM, NPC1 prom act 1.8µM, ELG1 genotoxic inconclusive, Rab9 prom act 1.4µM, FLuc modulator 2.7µM
O=C(Oc1ccccc1)N1CCC2(CC1)CCN(c1ccncc1)CC2	none (no result: ELG1 repair inh, NPC1 prom act, ELG1 genotoxic, Rab9 prom act, FLuc modulator)
O=C(N/N=C/c1ccsc1)c1cc(-c2ccncc2)nc2ccccc12	FLuc modulator inconclusive
Cc1csc(NC(=O)/C=C/c2ccco2)n1	ELG1 repair inh inconclusive, SMN2 splice up 16µM, ELG1 genotoxic inconclusive, Rab9 prom act 2.8µM, FLuc modulator 6.7µM
O=C(CN1CCCCC1)Nc1ccc(S(=O)(=O)NC2CCCCC2)cc1	none
COc1ccc(N2CCN(CCC(=O)c3ccc4ccccc4c3)CC2)cc1	none (no result: SMN2 splice up)
Cc1cccc(Nc2nc(N3CCOCC3)nc(N3CCOCC3)n2)c1	ELG1 repair inh 7.3µM (no result: SMN2 splice up)
O=C(NC1=NCCS1)c1cc(-c2cccs2)nc2ccccc12	ELG1 repair inh inconclusive, FLuc modulator 12µM (no result: SMN2 splice up)
O=C(/C=C/c1ccco1)Nc1nc(-c2ccccc2)cs1	ELG1 repair inh inconclusive, SMN2 splice up 11µM, NPC1 prom act 2.8µM, Rab9 prom act 2.5µM, FLuc modulator 4.8µM
COc1cc(/C=N/NC(=S)NCc2ccco2)cc(OC)c1OC	SMN2 splice up 35µM
O=C(COC(=O)c1cccc(-n2cnnn2)c1)c1ccc(F)cc1	ELG1 repair inh inconclusive, NPC1 prom act 3.2µM, ELG1 genotoxic inconclusive, Rab9 prom act 2.8µM, FLuc modulator 17µM (no result: SMN2 splice up)
CCn1c(/C(C#N)=N/O)nc2ccccc21	none
O=C(Nc1cc2c(cc1Cl)OCCO2)c1ccco1	ELG1 repair inh inconclusive, SMN2 splice up 13µM, NPC1 prom act inconclusive, Rab9 prom act inconclusive, FLuc modulator 19µM
